Screens deposited in PubChem BioAssay by Buhrlage Lab, Dana-Farber Cancer Institute and Novartis Institutes for BioMedical Research (Cambridge, Mass).
An excerpt weighted towards active compounds, which were near 11% of everything screened.
USP28 inh: human USP28 deubiquitinase inhibition; inhibition, % at 25 µM; purified USP28, Ub-rhodamine cleavage fluorescence, 30 min; AID 1645857; 47,000 tested, 3% active
Target sequence (Q96RU2 whole entry, looked up): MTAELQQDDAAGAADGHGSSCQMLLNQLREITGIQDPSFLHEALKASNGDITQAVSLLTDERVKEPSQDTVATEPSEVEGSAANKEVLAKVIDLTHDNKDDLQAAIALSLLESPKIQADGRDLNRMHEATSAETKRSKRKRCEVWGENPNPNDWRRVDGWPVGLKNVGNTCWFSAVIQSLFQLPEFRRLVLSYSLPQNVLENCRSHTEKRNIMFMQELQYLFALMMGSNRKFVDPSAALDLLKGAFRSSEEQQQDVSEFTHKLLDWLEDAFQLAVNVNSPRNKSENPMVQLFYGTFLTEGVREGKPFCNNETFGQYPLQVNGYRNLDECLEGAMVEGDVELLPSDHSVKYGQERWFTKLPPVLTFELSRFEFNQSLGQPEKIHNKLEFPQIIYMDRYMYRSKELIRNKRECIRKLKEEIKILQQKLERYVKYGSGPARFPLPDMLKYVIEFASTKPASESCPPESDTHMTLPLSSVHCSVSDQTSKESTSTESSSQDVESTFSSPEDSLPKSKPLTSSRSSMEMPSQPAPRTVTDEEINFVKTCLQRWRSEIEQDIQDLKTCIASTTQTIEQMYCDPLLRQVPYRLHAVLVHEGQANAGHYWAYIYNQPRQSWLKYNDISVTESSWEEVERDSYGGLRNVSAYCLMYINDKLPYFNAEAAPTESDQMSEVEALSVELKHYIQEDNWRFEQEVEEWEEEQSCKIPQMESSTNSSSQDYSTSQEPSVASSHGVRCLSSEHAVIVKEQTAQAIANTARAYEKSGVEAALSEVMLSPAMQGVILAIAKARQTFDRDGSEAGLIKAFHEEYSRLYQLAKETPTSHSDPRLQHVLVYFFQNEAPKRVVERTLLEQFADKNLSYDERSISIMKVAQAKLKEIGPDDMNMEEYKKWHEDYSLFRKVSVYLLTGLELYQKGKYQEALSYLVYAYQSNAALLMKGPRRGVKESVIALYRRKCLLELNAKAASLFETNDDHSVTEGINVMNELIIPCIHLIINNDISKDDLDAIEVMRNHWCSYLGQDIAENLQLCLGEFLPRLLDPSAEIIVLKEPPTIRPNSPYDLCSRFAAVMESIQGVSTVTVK
USP30 block: blocks human USP30 ubiquitin-rhodamine cleavage; purified USP30, Ub-rhodamine cleavage fluorescence; AID 1645860; 47,000 tested, 5.3% active; inhibition, % at 25 µM
OTUD3 inh: blocks human OTUD3 ubiquitin-rhodamine cleavage | purified OTUD3, Ub-rhodamine fluorescence, 2 h | inhibition, % at 25 µM | 47,000 tested, 0.7% active | Q5T2D3
USP17 inh: blocks human USP17 ubiquitin-rhodamine cleavage; A8MUK1; purified USP17, Ub-rhodamine cleavage fluorescence, 3 h; inhibition, % at 50 µM; 47,000 tested, 6.5% active
Numbers stand for hits; - = inactive; . = no result given. Cut-off read from the data, not from the text of the source: active = inhibition above about 30%; inactive = the rest.

SMILES	USP28 inh	USP30 block	OTUD3 inh	USP17 inh
O=C(Nc1ccc2snnc2c1)Nc1ccc(F)cc1F	-	-	-	-
Cc1sc2nc(C3CC3)n(C3CCN(C(=O)C4CCC4)CC3)c(=O)c2c1C	-	39.3	-	-
CN1CCN(C(=O)c2ccc(-c3ccc(NCc4ccccc4)nn3)cc2)CC1	-	-	-	-
O=C(COC(=O)c1ccc2c(c1)OCO2)Nc1ccc2[nH]c(=O)[nH]c2c1	-	-	-	42
COc1ccc(C(C)C)cc1S(=O)(=O)Nc1cccc(C)n1	-	-	-	-
O=C(Nc1ccc(Cl)cc1F)c1cc(-c2ccncc2)n[nH]1	-	74	-	67
O=C(COc1ccc(Cl)cc1)NCc1nnc(SCC(=O)Nc2nc3ccccc3s2)o1	-	-	-	33
O=C(c1ccc(CNS(=O)(=O)c2ccc(F)cc2)cc1)N1CCOCC1	-	-	-	-
O=C(NC1CCCC1)N1CC[C@H]2[C@H]1CCN2c1ncccn1	-	-	-	-
CN1c2ccccc2C(=O)NC12CCN(C(=O)NCc1ccccc1)CC2	-	-	-	-
Cc1ccc(C)c(NC(=O)CSc2cc(N3CCCCC3)ncn2)c1	-	40.7	-	-
Cc1cc(C(F)(F)F)c2c(N)c(C(=O)Nc3cccc(C(F)(F)F)c3)sc2n1	-	-	-	-
CCN1C(=O)c2cccnc2Sc2cc(NC(=O)CCc3ccccc3OC)ccc21	-	-	-	-
CCC1(C)Cc2c(sc3nc(SCC(=O)Nc4ccc(C(C)=O)cc4)nc(N)c23)CO1 (stereo not drawn)	-	-	-	63
Cc1cc2nc(Oc3cccc(C(F)(F)F)c3)c3ccccc3n2n1	-	49	-	35
COc1cccc(CNC(=O)C2CCCN(c3cc(=O)n(C)c(=O)n3C)C2)c1 (stereo not drawn)	-	-	-	-
Cc1ccc(NC(=O)COc2ccccc2C#N)cc1	-	-	-	-
COc1ccccc1CNC(=O)Nc1cccc2ccccc12	-	30	-	53
COc1ccc(CCNC(=O)COC(=O)c2ccc(N3CCCC3=O)cc2)cc1	-	81	-	84
O=C(c1cscn1)N1CCC2(CN(Cc3ccc(Cl)cc3)C2)C1	-	-	-	-
COc1ccc(-c2nc(-c3nnn(Cc4cccc(F)c4)c3C)no2)c(OC)c1	41.7	31.7	-	-
COc1ccc(S(=O)(=O)N2CCN(C(=O)c3ccc(-n4cnnn4)cc3)CC2)cc1	-	-	-	-
COc1ccc(COc2ncnc3cc(Cl)ccc23)cc1	48	-	-	-
COc1ccc(NC(=O)Cn2c(CS(=O)(=O)c3ccc(C)cc3)nc3ccccc32)cc1	-	51	-	-
CN(C)C(Cc1ccccc1)C(=O)c1ccc2c(c1)NC(=O)CO2 (stereo not drawn)	-	-	-	-
SMILES	USP28 inh	USP30 block	OTUD3 inh	USP17 inh
COCC(=O)N1CCCCCC1C1CCN(Cc2nc(C3CC3)no2)CC1 (stereo not drawn)	-	-	-	-
Cc1ccc(Oc2c(COC(=O)c3ccc(F)cc3)c(-c3ccccc3)nn2C)cc1	-	-	-	-
CCc1ccccc1N1CC(c2nnc(NC(=O)Cc3ccc(C)cc3)s2)CC1=O (stereo not drawn)	-	-	-	37
COc1cccc(NS(=O)(=O)c2ccc3c(c2)N(C)CCO3)c1	-	-	-	-
Cc1ccccc1CNC(=O)c1nnc(C(=O)Nc2ccc(F)cc2)s1	-	39	-	-
O=C(Nc1cc(F)c2nc(N3CCOCC3)ccc2c1)c1ccc(Br)o1	-	-	-	84.6
O=C(COc1ccc(F)cc1Br)N1CCSc2ccccc21	-	-	-	-
Cc1ccc2c(c1)sc1ncc(NC(=O)c3ccccc3C)c(=O)n12	-	-	-	-
C[C@H](Cc1cc2c(cc1O)OCO2)[C@@H](C)Cc1cc2c(cc1O)OCO2	97	93	93	100
Oc1sc(C=Nc2cc(Cl)ccc2Cl)c2ccccc12	-	-	-	54
CC(C)n1nccc1-c1cnc(CC2CCN(S(C)(=O)=O)C2)cn1 (stereo not drawn)	-	-	-	-
Cc1ccc(NC(=O)c2ccc3c(c2)ncn3CCN2CCCC2)cc1	-	-	-	-
COc1ccc(CC(=O)Nc2nc(-c3ccco3)c(-c3ccco3)s2)cc1	32.2	-	62.0	65.4
O=C(COc1cccnc1)N1CCCCC1Cn1cccn1 (stereo not drawn)	-	-	-	-
